Test [1] is described as follows: qHTS assay to identify small molecule antagonists of the glucocorticoid receptor (GR) signaling pathway - cell viability counter screen (AID 720693). Further: nearly all actives have a fitted effect of over 55% in size. For orientation: Quantitative high-throughput screening tests each substance at several concentrations.
The nature of test [2]: qHTS assay for identifying genotoxic compounds that show differential cytotoxicity against isogenic chicken DT40 cell lines with known DNA damage response pathways - wild type cell line (AID 743012). Further: nearly all actives have a fitted effect of over 60% in size. Further: potency means the concentration at half of the fitted maximal effect. An outline of the steps: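 300 wt DT40 cells/well; cpd (DMSO) pintool-transferred after ~0.5 h at 37 C/5% CO2; 40 h incubation; CellTiter-Glo added, 30 min RT; luminescence read.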

Test [3] in a line: qHTS assay for identifying genotoxic compounds that show differential cytotoxicity against isogenic chicken DT40 cell lines with known DNA damage response pathways - Rev3 mutant cell line (AID 743014). Further: nearly all actives have a fitted effect of over 55% in size. Further: potency means the concentration at half of the fitted maximal effect.
Test [4] in a line: qHTS assay for identifying genotoxic compounds that show differential cytotoxicity against isogenic chicken DT40 cell lines with known DNA damage response pathways - Rad54/Ku70 mutant cell line (AID 743015). Further: nearly all actives have a fitted effect of over 60% in size. Further: potency means the concentration at half of the fitted maximal effect.
A short description of test [5]: qHTS assay to identify small molecule antagonists of the androgen receptor (AR) signaling pathway using the MDA cell line - cell viability counter screen (AID 743041; further: nearly all actives have a fitted effect of over 45% in size; further: potency means the concentration at half of the fitted maximal effect). A digest of the protocol: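 In this qHTS counter assay, fluorescence intensity after CellTiter-Fluor addition indicated viability of MDA-kb2 AR-luc cells given compounds and R1881 for 16 h at 37C.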

The nature of test [6]: qHTS assay to identify small molecule antagonists of the thyroid receptor (TR) signaling pathway - cell viability counter screen (AID 743064). Further: nearly all actives have a fitted effect of over 50% in size. Further: potency means the concentration at half of the fitted maximal effect. An outline of the steps:
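Plate GH3.TRE-Luc cells; incubate 4 h at 37 °C; add compound, then T3 to 1 nM final; incubate 23.5 h; add CellTiter-Fluor; incubate 30 min at 37 °C, 5% CO2; read fluorescence.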

The nature of test [7]: qHTS assay to identify small molecule antagonists of the thyroid receptor (TR) signaling pathway (AID 743065). Further: nearly all actives have a fitted effect of over 55% in size. Further: potency means the concentration at half of the fitted maximal effect. A digest of the protocol: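 GH3.TRE-Luc rat pituitary cells carrying two TR response elements driving luciferase were plated for 4 h, given compound plus 1 nM T3 (final), and incubated 23.5 h at 37 C. ONE-Glo luminescence measured reporter inhibition; CellTiter-Fluor fluorescence tracked cytotoxicity.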

Test [8] can be described thus: qHTS assay to identify small molecule antagonists of the estrogen receptor alpha (ER-alpha) signaling pathway - cell viability counter screen (AID 743074; calls by dose curve;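 further: HEK293 cells carrying ER-alpha-UAS-bla reporter stimulated with 17beta-estradiol; nearly all actives have a fitted effect of over 45% in size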).
The target in test [9] is Estrogen receptor (Homo sapiens) (UniProt P03372). The test is described as follows: qHTS assay to identify small molecule agonists of the estrogen receptor alpha (ER-alpha) signaling pathway (AID 743075; calls by dose curve;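 further: HEK293 GripTite cells with ER-alpha and UAS-driven beta-lactamase reporter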).
Another test concerns the target Aromatase (Homo sapiens) (UniProt P11511). The test is described as follows: qHTS assay to identify aromatase inhibitors (AID 743083). Further: nearly all actives have a fitted effect of over 55% in size. Further: potency means the concentration at half of the fitted maximal effect.
For test [10], the target named is Androgen receptor (Homo sapiens) (UniProt P10275). Briefly: qHTS assay to identify small molecule antagonists of the androgen receptor (AR) signaling pathway using the MDA cell line (AID 743042; further: nearly all actives have a fitted effect of over 55% in size). An outline of the steps:
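MDA-kb2 cells (human breast carcinoma, stably carrying an MMTV-luciferase reporter responsive to AR and GR) were plated at 3,000 cells/well and preincubated 5 hr at 37C, then given compound plus R1881 agonist for 16 h. ONE-Glo luminescence was read.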

In test [11] the test system is thyroid hormone receptor (rat, GH3 cells). The test is described as follows: qHTS assay to identify small molecule agonists of the thyroid receptor (TR) signaling pathway (AID 743066; calls by dose curve).
Test [12] deals with Estrogen receptor (Homo sapiens) (UniProt P03372). Briefly: qHTS assay to identify small molecule agonists of the estrogen receptor alpha (ER-alpha) signaling pathway using the BG1 cell line (AID 743079). Further: nearly all actives have a fitted effect of over 20% in size. Further: potency means the concentration at half of the fitted maximal effect. Conditions: BG1Luc4E2 cells, ERE-luciferase agonist, 22 h; activation: at 70.3 µM (top of the series).
Test [13] is described as follows: qHTS assay to identify small molecule antagonists of the estrogen receptor alpha (ER-alpha) signaling pathway using the BG1 cell line - cell viability counter screen (AID 743081).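 Further: compound given together with 17beta-estradiol as the ER stimulus; nearly all actives have a fitted effect of over 45% in size.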
The nature of test [14]: qHTS assay to identify small molecule antagonists of the androgen receptor (AR) signaling pathway - cell viability counter screen (AID 743033; further: nearly all actives have a fitted effect of over 45% in size).
Test [15] deals with Androgen receptor (Homo sapiens) (UniProt P10275). Briefly: qHTS assay to identify small molecule antagonists of the androgen receptor (AR) signaling pathway (AID 743035; active means well fitted inhibition curve with a large enough effect in the signal ratio in the repeat runs, not every such curve was filed as active; the % refers to the signal ratio). A digest of the protocol: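 In this cell-based reporter screen, compounds were tested in concentration series against R1881-activated HEK293 cells expressing beta-lactamase under UAS control; after 16 h at 37C, FRET substrate was added and fluorescence read 2 h later.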

For test [16] the target is unchanged. Briefly: qHTS assay to identify small molecule agonists of the androgen receptor (AR) signaling pathway (AID 743036; active means well fitted activation curve with a large enough effect in the signal ratio in the repeat runs, with a control signal flat, not every such curve was filed as active; the % refers to the signal ratio). A digest of the protocol:
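Reporter line: GeneBLAzer AR-UAS-bla-GripTite (HEK293). Steps: plate cells, 4 h rest, add compounds, 16 h at 37C, add LiveBLAzer B/G substrate, 2 h at RT, read fluorescence.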

The target is the same in test [17]. Briefly: qHTS assay to identify small molecule agonists of the androgen receptor (AR) signaling pathway using the MDA cell line (AID 743040; further: nearly all actives have a fitted effect of over 20% in size). An outline of the steps: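 Cell-based luciferase reporter: MDA-kb2, MMTV promoter (AR + GR response elements). 16 h compound exposure at 37C; ONE-Glo, 30 min RT, luminescence.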
Test [18] can be described thus: qHTS assay to identify small molecule antagonists of the estrogen receptor alpha (ER-alpha) signaling pathway using the BG1 cell line (AID 743080; calls by dose curve;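 further: BG1 cells stimulated with 17beta-estradiol alongside compound; nearly all actives have a fitted effect of over 25% in size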; further: potency means the concentration at half of the fitted maximal effect). An outline of the steps:
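Seeding, 24 h rest, compound transfer from DMSO, 17beta-estradiol addition, 21.5 h incubation, CellTiter-Fluor (30 min, 37 C), then ONE-Glo (30 min, room temperature): this sequence was run on BG1-Luc-4E2 reporter cells.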

Test [19] concerns the target Estrogen receptor (Homo sapiens) (UniProt P03372). The test is described as follows: qHTS assay to identify small molecule antagonists of the estrogen receptor alpha (ER-alpha) signaling pathway (AID 743069; active means well fitted curve in the direction sought with a large enough effect in the signal ratio in the repeat runs, not every such curve was filed as active; the % refers to the signal ratio). An outline of the steps: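 A 17beta-estradiol challenge was applied right after compound transfer to ER-alpha-UAS-bla HEK293 cells previously kept in charcoal-stripped serum. Plates stood 18 hr at 37C and 5% CO2; fluorescence was read following 2 hr FRET substrate loading at room temperature.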

Inconclusive results are not listed. Activity calls are given as the source filed them. Unless noted, the call rests on the fitted dose curve; in most records, active means well fitted curve in the direction sought with a large enough effect in the repeat runs; inconclusive means weak or mixed curves; inactive means no such curve, though single readings can be large; an effect the other way counts as inactive or inconclusive.

Sequence of Estrogen receptor (Homo sapiens) (P03372 whole entry, looked up): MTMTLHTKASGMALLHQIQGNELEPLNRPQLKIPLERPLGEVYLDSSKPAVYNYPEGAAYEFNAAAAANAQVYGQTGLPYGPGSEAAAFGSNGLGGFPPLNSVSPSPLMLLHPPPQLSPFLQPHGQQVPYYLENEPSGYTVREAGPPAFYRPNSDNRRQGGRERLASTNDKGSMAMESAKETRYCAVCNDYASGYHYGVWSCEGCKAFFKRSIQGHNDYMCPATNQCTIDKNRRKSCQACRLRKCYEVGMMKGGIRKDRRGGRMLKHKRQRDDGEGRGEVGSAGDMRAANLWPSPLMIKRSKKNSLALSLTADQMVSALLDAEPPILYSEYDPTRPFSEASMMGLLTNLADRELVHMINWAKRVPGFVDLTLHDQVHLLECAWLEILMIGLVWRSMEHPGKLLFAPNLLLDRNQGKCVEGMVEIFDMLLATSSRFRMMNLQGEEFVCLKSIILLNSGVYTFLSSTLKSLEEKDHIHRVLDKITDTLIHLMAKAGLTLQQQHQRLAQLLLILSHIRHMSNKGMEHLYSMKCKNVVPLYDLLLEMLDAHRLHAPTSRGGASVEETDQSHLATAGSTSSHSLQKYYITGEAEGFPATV
Sequence of Androgen receptor (Homo sapiens) (P10275 whole entry, looked up): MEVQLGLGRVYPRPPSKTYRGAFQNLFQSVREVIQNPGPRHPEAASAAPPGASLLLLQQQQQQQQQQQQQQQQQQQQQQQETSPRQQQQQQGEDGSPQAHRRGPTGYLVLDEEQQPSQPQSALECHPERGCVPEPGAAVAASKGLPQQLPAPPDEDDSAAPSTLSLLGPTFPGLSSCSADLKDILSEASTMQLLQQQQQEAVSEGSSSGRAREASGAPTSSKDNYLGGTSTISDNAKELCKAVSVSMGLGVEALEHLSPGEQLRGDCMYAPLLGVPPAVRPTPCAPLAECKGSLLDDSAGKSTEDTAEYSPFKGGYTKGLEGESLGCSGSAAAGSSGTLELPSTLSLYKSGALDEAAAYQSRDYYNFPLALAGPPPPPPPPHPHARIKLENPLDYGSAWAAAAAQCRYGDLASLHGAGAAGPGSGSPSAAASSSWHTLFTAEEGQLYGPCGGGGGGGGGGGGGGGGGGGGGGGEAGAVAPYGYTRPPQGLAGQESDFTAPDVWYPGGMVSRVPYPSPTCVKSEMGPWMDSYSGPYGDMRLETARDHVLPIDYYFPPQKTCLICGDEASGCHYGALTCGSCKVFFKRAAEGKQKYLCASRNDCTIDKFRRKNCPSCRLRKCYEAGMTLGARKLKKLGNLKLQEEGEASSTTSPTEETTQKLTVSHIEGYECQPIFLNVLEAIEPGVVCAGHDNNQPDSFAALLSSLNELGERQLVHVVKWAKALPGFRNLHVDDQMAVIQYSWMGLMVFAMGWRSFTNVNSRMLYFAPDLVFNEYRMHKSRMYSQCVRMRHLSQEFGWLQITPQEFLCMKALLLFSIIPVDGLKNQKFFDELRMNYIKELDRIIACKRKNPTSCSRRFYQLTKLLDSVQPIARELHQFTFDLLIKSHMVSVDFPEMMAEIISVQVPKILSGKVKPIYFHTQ
Sequence of Aromatase (Homo sapiens) (P11511 whole entry, looked up): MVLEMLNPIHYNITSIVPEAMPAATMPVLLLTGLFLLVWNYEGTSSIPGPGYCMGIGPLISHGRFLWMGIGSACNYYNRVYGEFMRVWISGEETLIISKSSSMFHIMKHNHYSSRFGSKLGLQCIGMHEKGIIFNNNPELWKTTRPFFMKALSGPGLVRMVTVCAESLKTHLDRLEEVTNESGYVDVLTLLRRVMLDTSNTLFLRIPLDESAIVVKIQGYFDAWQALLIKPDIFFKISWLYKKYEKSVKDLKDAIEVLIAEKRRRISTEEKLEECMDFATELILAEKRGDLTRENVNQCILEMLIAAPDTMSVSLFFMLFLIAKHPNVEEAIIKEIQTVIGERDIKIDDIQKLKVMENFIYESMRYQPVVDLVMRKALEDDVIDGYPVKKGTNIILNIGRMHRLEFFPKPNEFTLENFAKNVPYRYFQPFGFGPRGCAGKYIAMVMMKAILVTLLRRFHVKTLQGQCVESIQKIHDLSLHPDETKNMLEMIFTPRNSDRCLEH

For `O=C(N[C@@H](c1ccccc1)[C@@H]1CCCCN1)c1cccc(C(F)(F)F)c1Cl`, the Potency result in test [1], in test [8] and in test [9] was “inactive” each time. The Potency in [2] is 12.2 µM (active); in test [3], 13.7 µM (active); in test [4], 15.4 µM (active); in test [5], 24.3 µM (active); in [6], 24.3 µM (active); in test [7] it was 27.3 µM (active). Also, the Potency in the test with Aromatase (Homo sapiens) is 38.6 µM (active).

`CCCc1c(OCCCOc2ccc(OCC(=O)O)cc2)ccc(C(C)=O)c1O`: the Potency result in test [1], in test [2], in [3], in test [5], in [10] and in test [6] was “inactive” in each case. The Potency result in test [8], in test [9], in test [12] and in test [13] was “inactive” in each case. The result in test [11] was inactive.

On to `CCOC(=O)[C@@H](C)Oc1ccc(Oc2nc3ccc(Cl)cc3o2)cc1`, for which the Potency result in [1], in [14], in test [5], in [10], in test [7] and in [8] was “inactive” each time. In addition, the Potency entry (in [13]; in the test with Aromatase (Homo sapiens)) was “inactive” throughout. For the same molecule, the Potency in test [2] was 68.6 µM (active); in test [4], 61.1 µM (active). For the same molecule, the molecule was called inactive in test [11].

In the case of `NC(=O)Cn1c(=O)cc(CCN2CCN(c3nccc4sccc34)CC2)c2ccc(F)cc21`, the Potency result (in [1]; in test [5]; in [8]; in [9]; in [13]; in the test with Aromatase (Homo sapiens)) was “inactive” in each case. Further, the Potency in [2] was 27.3 µM (active); in test [3] it was 27.3 µM (active); in [4], 24.3 µM (active).

As for `CC1=C(/C=C/C(C)=C\C=C\C(C)=C\C(=O)O)C(C)(C)CCC1`, the Potency entry in test [1], in test [14], in test [5], in test [6], in [7] and in test [8] was “inactive” each time. Further, the Potency entry (in test [9]; in [13]; in the test with Aromatase (Homo sapiens)) was “inactive” throughout. Besides, the Potency in test [2] is 34.4 µM (active).

`NCC1CCCC(CN)C1` (stereo not given): the Potency entry in [1], in [3], in test [4], in [14], in [15] and in test [16] was “inactive” each time. Also, the Potency result in test [17], in test [5], in test [10], in [6], in [7] and in [8] was “inactive” in each case. For the same molecule, the Potency result (in test [13]; with Aromatase (Homo sapiens)) was “inactive” each time. Besides, in test [11], the result was inactive.

As to `CCn1nc(C)c2c1C(=O)NCC(c1ccc(O)cc1)=N2`, the Potency entry in test [1], in test [14], in [5], in [6], in [7] and in [8] was “inactive” in each case. Further, the Potency result (in [9]; in test [12]; in test [18]; in [13]; with Aromatase (Homo sapiens)) was “inactive” throughout. Moreover, the figures for the Potency in [2] and in [3] were 61.1 µM (active) and 34.4 µM (active), respectively. Also, the outcome in test [11] was inactive.

`NC(=O)N(O)[C@@H]1C=C[C@H](Oc2cccc(Oc3ccc(F)cc3)c2)C1`: the Potency result in test [1], in [5], in test [6], in [19], in test [8] and in test [9] was “inactive” in each case. Besides, the Potency result in test [13] was “inactive”. The Potency in test [2] was 54.5 µM (active); in test [3], 61.1 µM (active); in test [4], 54.5 µM (active); in test [12], 13.7 µM (active); in [18] it was 77 µM (active).

In the case of `N#C/C(=C1\SCC(c2ccccc2Cl)S1)n1ccnc1` (stereo not given), the Potency entry in test [1], in test [14], in test [15], in test [16], in [5] and in test [10] was “inactive” in each case. The Potency result in test [8] and in test [13] was “inactive” each time. Moreover, the Potency in [3] is 26.6 µM (active); in test [4], 29.8 µM (active); in the test with Aromatase (Homo sapiens), 3.35 µM (active).

Take `CC1(C)C(=O)N(Br)C(=O)N1Cl`: the Potency entry in [1], in [14], in test [5], in test [6], in [7] and in test [8] was “inactive” in each case. The Potency entry (in [13]; with Aromatase (Homo sapiens)) was “inactive” throughout. Also, the Potency in [2] and in test [3] was 61.1 µM (active) throughout. In addition, the call in test [11] was inactive.

For the molecule `CCC(C(=O)OCCN(CC)CC)c1ccccc1` (stereo not given), the Potency result in test [1], in test [2], in [14], in test [15], in test [16] and in [10] was “inactive” in each case. Besides, the Potency result in [6], in test [7], in test [19], in [8], in test [9] and in [12] was “inactive” throughout. Also, the Potency entry (in test [13]; in the test with Aromatase (Homo sapiens)) was “inactive” each time. The result in [11] was inactive.

Consider `C[C@@H]1C[C@H]2[C@@H]3CCC4=CC(=O)C=C[C@]4(C)[C@@]3(F)[C@@H](O)C[C@]2(C)[C@H]1C(=O)CO`, for which the Potency entry in [1], in test [14], in [5], in test [6], in test [8] and in test [13] was “inactive” in each case. In the test with Aromatase (Homo sapiens), the Potency entry was “inactive”. Also, the Potency in test [2] is 13.3 µM (active); in test [4] it was 26.6 µM (active). Also, in [11], the outcome was inactive.

Take `CC(=O)OCC(=O)[C@@]12OC(C)(C)O[C@@H]1C[C@H]1[C@@H]3C[C@H](F)C4=CC(=O)C=C[C@]4(C)[C@@]3(F)[C@@H](O)C[C@@]12C`: the Potency result in test [1], in [2], in [3], in test [4], in test [5] and in test [8] was “inactive” throughout. Also, the Potency result (in test [13]; with Aromatase (Homo sapiens)) was “inactive” each time.

With `C[N+](C)(C)CCOC(N)=O`, the Potency result in test [1], in [3], in [4], in [14], in test [16] and in test [5] was “inactive” each time. The Potency result (in [10]; in test [6]; in test [7]; in test [8]; in test [13]; with Aromatase (Homo sapiens)) was “inactive” each time. The molecule was called inactive in test [11].

The values above are taken from PubChem BioAssay (Tox21).
